Data reported in PubChem BioAssay AID720519 (National Center for Advancing Translational Sciences (NCATS), 2013).
Records with an inconclusive call do not appear. Entries that show only a call come without a potency. Active and inactive are the calls of the source. Calls come from the whole dose curve; as a rule, active = well fitted activation curve with a large enough effect; inconclusive = small, poorly fitted or top-dose-only effect; inactive = flat fitted curve, though single readings scatter.

Assay: qHTS for Inhibitors of Cell Surface uPA Generation: Confirmatory Assay for Cherry-picked Compounds
Conditions: cell surface uPA activity generation, qHTS confirmation; series mostly up to 115 µM
Outline: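 RAW 264.7 cells at 4000/well, incubated overnight, then treated with compounds. After 24 h at 37 C, viability was read by ATPlite luminescence. An increase in signal indicates blocked uPA-dependent LF entry.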
Potency is the fitted concentration of half-maximal effect.

Q: With `CC1(C)CC2(CC(c3ccccc3)Oc3cc(O)ccc32)NC(=S)N1` (configuration not stated) as the molecule, how does the Potency read?
A: inactive

Q: For `COc1ccc(CC(=O)Nc2nc(C)cs2)cc1OC`, which Potency is on record?
A: inactive

Q: For `CCOC(=O)C1=C(CN2CCN(C(=O)c3ccco3)CC2)NC(=O)NC1c1ccccc1` (configuration not stated), which Potency is on record?
A: inactive

Q: For `CCCOC(=O)CSC1=C(C#N)C(c2ccccc2Cl)CC(=O)N1` (configuration not stated), which Potency is on record?
A: inactive

Q: For `CNC(=O)[C@@H]1CCC(=O)N1`, which Potency is on record?
A: inactive

Q: Which Potency does the source give for `CC1Cc2nc(SCC(=O)Nc3ccc4c(c3)OCO4)n(-c3ccc(F)cc3)c(=O)c2S1` (configuration not stated) here?
A: inactive

Q: For `COc1ccc(CNC(=O)C2(CC3CC(c4ccccc4)=NO3)CCNCC2)cc1` (configuration not stated), which Potency is on record?
A: inactive

Q: With `O=C(CSc1ccc(Cl)cc1)Nc1ccc(C2SCCS2)cc1` as the molecule, how does the Potency read?
A: inactive

Q: Which Potency does the source give for `Cc1cccc(C(=O)NCC(=O)OCC(=O)NC2CCCCCCC2)c1` here?
A: inactive

Q: With `CCCCn1c(C2CCCCC2)nc2cc3[nH]c(=O)c(C(C)C)nc3cc21` as the molecule, how does the Potency read?
A: inactive

Q: For `CN(CCC#N)C(=S)Nc1ccc(Oc2ccccc2)cc1`, which Potency is on record?
A: inactive

Q: With `Cc1ccc(C)c(N2N=C(C(=O)N(CC(C)C)c3c(N)n(Cc4ccccc4)c(=O)[nH]c3=O)CCC2=O)c1` as the molecule, how does the Potency read?
A: inactive

Q: Which Potency does the source give for `CCCCN(CC)CCNC(=O)c1cc2cc3ccc(Cl)cc3nc2o1` here?
A: inactive

Q: With `COc1cc(OC)cc(C(=O)NC(C(=O)Nc2ccc3c(c2)CCC3)C(C)C)c1` (configuration not stated) as the molecule, how does the Potency read?
A: inactive

Q: With `CC(C)C1Oc2ccccc2N(CC(=O)NC2CCCCC2)C1=O` (configuration not stated) as the molecule, how does the Potency read?
A: 32.9 µM (active)

Q: For `O=c1[nH]c2ccccc2cc1CN(CC1CCCO1)S(=O)(=O)c1ccccc1` (configuration not stated), which Potency is on record?
A: inactive

Q: Which Potency does the source give for `COCCN(CCOC)c1nc(-c2ccc(C)cc2)nc2ccccc12` here?
A: inactive

Q: Which Potency does the source give for `CCCCCOC(=O)Nc1nnc(CCCCC)s1` here?
A: inactive

Q: For `CS/C(=C\[N+](=O)[O-])Nc1ccccc1`, which Potency is on record?
A: inactive

Q: For `Cn1c(=O)c(=O)n(C)c2cc(S(=O)(=O)CCC(=O)Nc3ccc(F)cc3)ccc21`, which Potency is on record?
A: inactive

Q: For `Cc1cc(OC(C)C(=O)NCc2ccccn2)c2c(C)cc(=O)oc2c1` (configuration not stated), which Potency is on record?
A: inactive

Q: With `COc1ccc(C2C(C(=O)c3ccc(C)o3)=C(O)C(=O)N2CC2CCCO2)cc1OC` (configuration not stated) as the molecule, how does the Potency read?
A: inactive
